From the supplement of paper PMC3334620
Over roughly 33,000 sequences, “E-score (-0.5 to 0.5)” has its median near -0.054; the highest 2% begin near 0.35. This excerpt belongs to a sample that is enriched for the highest values.

These sequences were tested against T1, Stb5 (UniProt P38699) (assay: PBM E-score (8-mer binding enrichment) (E-score (-0.5 to 0.5)); higher = stronger / more preferred TF binding). Details: protein concentration: 200 nM; construct: GST-full length.
T1 sequence: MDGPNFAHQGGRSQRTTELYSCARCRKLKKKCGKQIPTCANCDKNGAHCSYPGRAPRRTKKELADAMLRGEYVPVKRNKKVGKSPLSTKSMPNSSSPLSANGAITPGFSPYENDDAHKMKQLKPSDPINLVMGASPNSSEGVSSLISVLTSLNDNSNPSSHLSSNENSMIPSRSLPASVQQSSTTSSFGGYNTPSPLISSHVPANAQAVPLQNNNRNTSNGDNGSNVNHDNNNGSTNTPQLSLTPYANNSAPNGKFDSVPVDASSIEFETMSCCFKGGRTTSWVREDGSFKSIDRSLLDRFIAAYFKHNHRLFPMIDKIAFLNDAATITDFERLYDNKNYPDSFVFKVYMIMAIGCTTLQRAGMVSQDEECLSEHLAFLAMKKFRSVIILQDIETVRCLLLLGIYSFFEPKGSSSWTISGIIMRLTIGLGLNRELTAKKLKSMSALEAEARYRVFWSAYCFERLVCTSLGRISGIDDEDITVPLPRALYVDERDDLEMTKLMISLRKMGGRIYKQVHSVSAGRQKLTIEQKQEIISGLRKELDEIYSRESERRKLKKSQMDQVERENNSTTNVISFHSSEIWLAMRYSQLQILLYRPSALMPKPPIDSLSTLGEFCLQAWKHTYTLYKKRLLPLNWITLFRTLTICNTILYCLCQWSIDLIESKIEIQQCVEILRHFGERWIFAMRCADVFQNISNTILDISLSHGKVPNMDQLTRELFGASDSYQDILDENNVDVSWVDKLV
In short: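 Yeast transcription factors carrying a GST tag, as full-length proteins or DNA-binding domains, were produced by PURExpress in vitro transcription/translation. About 100-200 nM protein was applied to universal all-10-mer Agilent arrays, double-stranded by primer extension on fresh or once-stripped slides. Bound protein was detected with fluorescent anti-GST, and scans were normalised with masliner. The Universal PBM Analysis Suite gave each ungapped eight-base word, pooled with its reverse complement, an E-score, a modified Wilcoxon-Mann-Whitney statistic.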
In the case of CCCGCGCG, the “PBM E-score” value is reported as 0.342. CCGCCCGG was tested, and the “PBM E-score” value was 0.344. For AAGGACCA, the “PBM E-score” value was -0.0213. AGACCCGC was tested, and the “PBM E-score” value was 0.36. AATCTCCT was tested, and the “PBM E-score” value was -0.0106. In the case of CGGTCATA, the “PBM E-score” value is reported as 0.448. With AGCGGCGG the “PBM E-score” value was 0.401. In the case of AATTACCC, the “PBM E-score” value is reported as 0.0888. GTTTCTAA was tested, and the “PBM E-score” value was 0.0616. In the case of ATCTCTGA, the “PBM E-score” value is reported as -0.172. With ACACCGAT the “PBM E-score” value was 0.447. TAGGTCCA was tested, and the “PBM E-score” value was -0.0733. For ATACTCCC, the “PBM E-score” value was 0.339. ATACCAGA was tested, and the “PBM E-score” value was -0.177. With ACGGTGCT the “PBM E-score” value was 0.409. For CGCAGAGC, the “PBM E-score” value was -0.0211. In the case of CTTACCGA, the “PBM E-score” value is reported as 0.0867. GACCGCAA was tested, and the “PBM E-score” value was 0.248. In the case of AGGTCCGA, the “PBM E-score” value is reported as 0.412. For CCGACCGG, the “PBM E-score” value was 0.382. For CGGTTCAG, the “PBM E-score” value was -0.0792. In the case of CGCATTTC, the “PBM E-score” value is reported as -0.0467. For CGGGCCTA, the “PBM E-score” value was 0.437. For AAGTCCAT, the “PBM E-score” value was 0.0307. GCCGACGC was tested, and the “PBM E-score” value was 0.316. AGGCAACC was tested, and the “PBM E-score” value was -0.251. CGTCGGTC was tested, and the “PBM E-score” value was 0.325. In the case of CGGAGGTC, the “PBM E-score” value is reported as 0.122. For ACGCCCCG, the “PBM E-score” value was 0.188. In the case of CTCCGAGC, the “PBM E-score” value is reported as 0.102. With ACCGTCGA the “PBM E-score” value was 0.286. AGCCGCTG was tested, and the “PBM E-score” value was 0.14. With AAGGCTTG the “PBM E-score” value was -0.305. For GACTAGTC, the “PBM E-score” value was -0.117. AAACCGTG was tested, and the “PBM E-score” value was -0.0899. With CGGACTCA the “PBM E-score” value was 0.411. In the case of AAGTACCA, the “PBM E-score” value is reported as -0.0936. In the case of AGGTATTA, the “PBM E-score” value is reported as 0.212. In the case of CGAGACTA, the “PBM E-score” value is reported as -0.0587. With ACTCGACT the “PBM E-score” value was -0.224. In the case of CAGCCGCG, the “PBM E-score” value is reported as 0.0138. In the case of ACCCGCTC, the “PBM E-score” value is reported as 0.246. With CGGACTAA the “PBM E-score” value was 0.428. With GTCGGAAC the “PBM E-score” value was 0.315. GTTGCAAC was tested, and the “PBM E-score” value was 0.183. With CTTCGCCA the “PBM E-score” value was 0.0018. For CCGACAAA, the “PBM E-score” value was 0.353. CCGTATCA was tested, and the “PBM E-score” value was 0.145. For AGCCCAAA, the “PBM E-score” value was 0.106. CAACATTA was tested, and the “PBM E-score” value was -0.0568. CCGCCGGA was tested, and the “PBM E-score” value was 0.309. For GGTCCGAC, the “PBM E-score” value was 0.411. In the case of CCTGACCA, the “PBM E-score” value is reported as -0.291. In the case of CCCGTCGG, the “PBM E-score” value is reported as 0.435. With GATTAGTA the “PBM E-score” value was 0.0787. With ATTATACC the “PBM E-score” value was 0.362. For GACCGTTA, the “PBM E-score” value was 0.278. For CCTATAAG, the “PBM E-score” value was -0.0382. For CAGACCGA, the “PBM E-score” value was 0.174. In the case of AGTTGTAC, the “PBM E-score” value is reported as 0.0567. For GCCGATGA, the “PBM E-score” value was 0.357. For GGGGCATA, the “PBM E-score” value was 0.083. AATCCCAA was tested, and the “PBM E-score” value was 0.0066. For ACCGGGGC, the “PBM E-score” value was 0.359. For ATACCTAG, the “PBM E-score” value was -0.233. For CACATCCG, the “PBM E-score” value was 0.0898. For CCCCGACG, the “PBM E-score” value was 0.449. In the case of ACGTGCGA, the “PBM E-score” value is reported as -0.0649. With CGGGCATA the “PBM E-score” value was 0.419. With ATGCCTTA the “PBM E-score” value was -0.338. In the case of GCCTCCTA, the “PBM E-score” value is reported as -0.0585. For CGACCGCC, the “PBM E-score” value was 0.255. For AAGGCCTG, the “PBM E-score” value was -0.0882. In the case of ATCAAAGA, the “PBM E-score” value is reported as -0.248. AGTCCGGG was tested, and the “PBM E-score” value was 0.274. CCTCTCCG was tested, and the “PBM E-score” value was -0.171. For AGTCGGTC, the “PBM E-score” value was 0.259. With ATACCCGG the “PBM E-score” value was 0.239. In the case of CCCTGGCG, the “PBM E-score” value is reported as 0.114. For CACCGGTC, the “PBM E-score” value was 0.337. With CAAGTACA the “PBM E-score” value was -0.12. AGTACGAT was tested, and the “PBM E-score” value was -0.165. With GTCCGGAC the “PBM E-score” value was 0.348. In the case of GGCCTTAA, the “PBM E-score” value is reported as 0.377. ACCGACGT was tested, and the “PBM E-score” value was 0.355. For TCTGAGCA, the “PBM E-score” value was -0.254.
